The record followed here is PubChem BioAssay AID743360 (Molecular Libraries Program, Specialized Chemistry Center, …, 2014).

Calls of active or inactive are those of the source.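 The calls were made as follows: active = calcium retention capacity relative to untreated control above about 1.1 ratio (limit read from the data); inactive = the rest.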 Bounds are passed on as bounds.

This experiment is described as follows: mitochondrial Ca2+ retention capacity increase – biochemical, dry powder samples, uHTS hits, Calcium Green-5N, dose response (AID 743360). Conditions: isolated mitochondria, Ca retention capacity.
Take `O=C(Nc1ccc(CN2CCCCC2)cc1)c1ccc(Cl)c(OCc2ccccc2)c1`: the CRC/CRC0 ratio at 12.5 uM (higher = more inhibition) was 21.3 (active).
Consider `O=C(Nc1ccc(CN2CCCCC2)cc1)c1cc(Cl)cc(OCc2ccccc2)c1`, for which the CRC/CRC0 ratio at 12.5 uM (higher = more inhibition) is 22.7 (active).
In the case of `COc1ccc(Cl)c(C(=O)Nc2ccc(CN3CCN(C(=O)OC(C)(C)C)CC3)cc2)c1`, the CRC/CRC0 ratio at 12.5 uM (higher = more inhibition) is 1.37 (active).
In the case of `CN1CCN(Cc2ccc(NS(=O)(=O)c3cccc(Cl)c3)cc2)CC1` it was 1.01 (inactive); in that of `O=S(=O)(Nc1ccc(CCN2CCCCC2)cc1)c1ccc(F)c(Cl)c1`, 1.07 (inactive); in that of `COc1ccc(NC(=O)c2cc(Cl)cc(Cl)c2OC)cc1`, > 1 (inactive).
With `COc1ccc(C(=O)CCN2CCCC(C)C2)cc1` (configuration not stated), the CRC/CRC0 ratio at 12.5 uM (higher = more inhibition) was 1.07 (inactive).
On to `O=C(Nc1ccccc1C(F)(F)F)c1cc(-c2ccccc2)on1`, for which the CRC/CRC0 ratio at 12.5 uM (higher = more inhibition) was > 1 (inactive).
In the case of `COc1ccc(Cl)cc1C(=O)Nc1ccc(N2CCOCC2)cc1` it was > 1 (inactive); in that of `O=S(=O)(Nc1ccc(CCN2CCCCC2)cc1)c1cccc(Cl)c1`, 1.12 (active).
In the case of `O=C(Nc1cccc(Cl)c1)c1cc(-c2ccc(Cl)cc2)on1` it was > 1 (inactive).
Turning to `COc1c(Cl)cccc1NC(=O)c1cc(-c2cccc(O)c2)on1`, the CRC/CRC0 ratio at 12.5 uM (higher = more inhibition) was 1.82 (active).
In the case of `COc1ccc(Cl)cc1C(=O)Nc1cccc(CN2CCNCC2)c1`, the CRC/CRC0 ratio at 12.5 uM (higher = more inhibition) is 1.52 (active).
Consider `O=C(Nc1ccc(N2CCCCC2)cc1)c1cccc(OCc2ccccc2)c1`, for which the CRC/CRC0 ratio at 12.5 uM (higher = more inhibition) is 1.01 (inactive).
Turning to `COc1ccc(Cl)cc1C(=O)Nc1ccc(CCN2CCN(C)CC2)cc1`, the CRC/CRC0 ratio at 12.5 uM (higher = more inhibition) is 1.37 (active).
`COc1ccccc1C(=O)Nc1ccc(C(=O)N2CCCCC2)cc1`: the CRC/CRC0 ratio at 12.5 uM (higher = more inhibition) was > 1 (inactive).
The figure for `O=C(Nc1ccccc1OCc1ccccc1)c1cc(-c2cccc(O)c2)on1` is 1.14 (active).
